PubChem BioAssay (NCATS)
Records with an inconclusive call do not appear. Calls of active or inactive are those of the source. Calls follow the shape of the dose curve; as a rule, active = well fitted cell-killing curve with a large enough effect; inconclusive = small, poorly fitted or top-dose-only effect; inactive = no such curve, though single readings can be large or run the other way.

Assay: qHTS of pediatric cancer cell lines to identify multiple opportunities for drug repurposing: Primary screen for MG 63 (6-TG R) cells (AID 1347105); also: nearly all actives have a fitted effect of over 50% in size
Settings: MG 63 (6-TG R) viability, CellTiter-Glo, 48 h; series mostly up to 46 µM
Text: Drug repurposing or repositioning has been offered as a strategy for drug development in oncology programs. This approach has special potential for childhood cancers and other rare or orphan diseases, where the expected return on new drug development has been a disincentive to pharmaceuticals. […] In this project we exploit the poly-pharmacology of drugs to discover new indications via phenotypic screening of a panel of 19 well-characterized cell lines derived from solid tumors seen in children and adolescents. The goal is to identify approved drugs with previously unrecognized anticancer properties that has the potential to reveal new mechanisms and biological processes involved in carcinogenesis or drug resistance. We employed a titration-based paradigm (quantitative high-throughput screening or qHTS), where all compounds were tested at multiple concentrations for their effect on cell viability. Concentration-response curves (CRCs) were derived directly from the primary screen, and both potency and efficacy values were used to identify compounds with robust bioactivity profiles. We screened the NIH Chemical Genomics Center (NCGC) Pharmaceutical Collection (NPC) and Mechanism Interrogation Plate (MIPE) small molecule collections of approved and investigational compounds against these cell lines; and measured metabolically active cells after 48 hours of compound treatment as a proxy for cell viability. […] Assay Submitter: Nathalia J. Martinez, National Center for Advancing Translational Sciences, National Institutes of Health, Rockville, MD, USA; email: natalia.martinez@nih.gov Shen, M et al. Quantitative high-throughput phenotypic screening of pediatric cancer cell lines identifies multiple opportunities for drug repurposing. Oncotarget 2017 Dec 19;9(4):4758-4772. PMID 29435139.
The cells were obtained from University of North Carolina (UNC), Pediatric Preclinical Testing Program (PPT), and Coriell Institute (CI). qHTS cell viability assay: Cells were assayed in growth media at a density of 500-1,000 cells/well. Five microliters of cells were dispensed into 1,536-well, white, solid-bottom, TC-treated plates (Greiner Bio One) using a multidrop dispenser and incubated at 37 degrees C, 5% CO2, under a humidified atmosphere for 5 hours. Twenty-three nanoliters of compounds and controls (neutral control DMSO or positive control bortezomib at final concentration of 2.3 µM) were subsequently transferred by Kalypsys pintool. For primary screens, the MIPE collection was tested at 11-point dilutions (final concentrations range from 0.78 nM to 46 µM) and the NPC collection at 8-point dilutions (final concentrations range from 0.59 nM to 46 µM). Compounds tested in follow-up screens were assayed at 11-point dilutions. Cells were incubated for 48 hours, followed by addition of 3 µL of CellTiter-Glo (Promega). After a 15 min incubation at room temperature, samples were analyzed for luminescence intensity using a ViewLux High-throughput CCD imager equipped with clear filters.
% is scaled to controls: 0 for no effect and ±100 for the full control effect.

Row | SMILES | outcome | activity change, negative = cytotoxic
1 | CN1C[C@@H]2C[C@H]1CN2c1cc2c(cc1F)c(=O)c(C(=O)O)cn2C1CC1 | inactive | 
2 | Cc1c(NC(C)C)c(=O)n(-c2ccccc2)n1C | inactive | 
3 | CCC(C)(CN(C)C)OC(=O)c1ccccc1 (stereo not given) | inactive | 
4 | O=C(Cn1ccnc1[N+](=O)[O-])NCCO | inactive | 
5 | C[C@@H](c1ncncc1F)C(O)(Cn1cncn1)c1ccc(F)cc1F (stereo not given in full) | inactive | 
6 | CC(=O)Nc1ccc(C(=O)O)cc1 | inactive | 
7 | O=C(O)Cn1c(C(=O)Nc2nc(-c3ccccc3Cl)cs2)cc2ccccc21 | inactive | 
8 | Cc1cc(=O)[nH]c(=S)[nH]1 | inactive | 
9 | CC(=O)N[C@@H](Cc1ccc(O)cc1)C(=O)O | inactive | 
10 | Cc1c(I)c(=O)n(-c2ccccc2)n1C | inactive | 
11 | CC(C)(C)C(=O)OCOC(=O)[C@@H]1N2C(=O)[C@@H](NC(=O)[C@H](N)c3ccccc3)[C@H]2SC1(C)C | inactive | 
12 | CC1(C)[C@@H](OC(=O)CCC(=O)O)CC[C@]2(C)[C@H]3C(=O)C=C4[C@@H]5C[C@@](C)(C(=O)O)CC[C@]5(C)CC[C@@]4(C)[C@]3(C)CC[C@@H]12 | inactive | 
13 | NS(=O)(=O)c1ccc(NC(=O)CCC(=O)O)cc1 | inactive | 
14 | CC1CC(OC(=O)c2ccccc2O)CC(C)(C)C1 (stereo not given) | inactive | 
15 | CCCOC(=O)c1ccc(N)cc1 | inactive | 
16 | C/C=C1\[C@H]2C=C(C)C[C@]1(N)c1ccc(=O)[nH]c1C2 | inactive | 
17 | CC(=O)Oc1cccc(O)c1 | inactive | 
18 | CCc1nnc(NS(=O)(=O)c2ccc(N)cc2)s1 | inactive | 
19 | O=C(O)c1ccc[n+]([O-])c1 | inactive | 
20 | CCCCCOC(=O)Nc1nc(=O)n([C@@H]2O[C@H](C)[C@@H](O)[C@H]2O)cc1F | inactive | 

Row | SMILES | outcome | activity change, negative = cytotoxic
21 | COc1ccc(C(=O)NCc2ccc(OCCN(C)C)cc2)cc1OC | inactive | 
22 | O=C(O)c1ccccc1OP(=O)(O)O | inactive | 
23 | OC(CCN1CCCC1)(c1ccccc1)C1CCCCC1 (stereo not given) | inactive | 
24 | Cc1cccc(C)c1NC(=O)CC12CCCN1CCC2 | inactive | 
25 | N[C@@H](Cc1ccc(O)cc1)C(=O)O |  | -16.1% [at 9.22 µM] (inactive)
26 | CC(O)CCCCn1c(=O)c2c(ncn2C)n(C)c1=O (stereo not given) | inactive | 
27 | CC(=O)Nc1ccc(OCCOCCOc2ccc(NC(C)=O)cc2)cc1 | inactive | 
28 | CC(=O)SC[C@@H](Cc1ccccc1)C(=O)NCC(=O)OCc1ccccc1 | inactive | 
29 | CCCCCCCC(=O)OCC(COC(=O)CCCCCCC)OC(=O)CCCCCCC | inactive | 
30 | CC(=O)N[C@@H](CC(C)C)C(=O)O | inactive | 
31 | NCC1CCC(C(=O)Oc2ccc(CCC(=O)O)cc2)CC1 (stereo not given) | inactive | 
32 | CC[C@H](C)[C@H](N)C(=O)O | inactive | 
33 | O=C(O)c1ccccc1C(=O)Nc1ccc(S(=O)(=O)Nc2nccs2)cc1 | inactive | 
34 | CC(=O)N1C[C@H](O)C[C@H]1C(=O)O | inactive | 
35 | CCN(CC)C(=O)c1cccc(C)c1 | inactive | 
36 | CCCCCCCC(=O)OCC(O)CO (stereo not given) | inactive | 
37 | NC(=O)CC[C@@H](N)C(=O)O | inactive | 
38 | NNC(=O)CP(=O)(c1ccccc1)c1ccccc1 | inactive | 
39 | CC[N+](C)(CC)CCOC(=O)C1c2ccccc2Oc2ccccc21 | inactive | 
40 | CC[N+](CC)(CC(=O)Nc1c(C)cccc1C)Cc1ccccc1 | inactive | 
